Data from PubChem BioAssay (NCI).
Compounds without any hit were thinned out: in the full panel of roughly 83,000, 20% have a hit.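 Testing used 96-well plates and a 48-hour single-concentration exposure. Example: -40 means 40% of the starting cells died.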 Active and inactive are the calls of the source. The calls were made as follows: active = growth percent below 10; inactive = the rest.

What was measured:
Test in all cases: NCI-60 one-dose screen, 48 h (100 = growth as untreated, 0 = no growth, -100 = all killed)
SR leukemia = details: 10 µM unless noted
RPMI-8226 leukemia = details: 10 µM
OVCAR-8 ovarian = details: 10 µM unless noted
OVCAR-5 ovarian = details: 10 µM unless noted
OVCAR-4 ovarian = details: 10 µM unless noted
SK-OV-3 ovarian = details: 10 µM
IGROV1 ovarian = details: 10 µM unless noted
OVCAR-3 ovarian = details: 10 µM unless noted
HS 578T breast = details: 10 µM unless noted
NCI/ADR-RES ovarian = details: 10 µM unless noted
T-47D breast = details: 10 µM
BT-549 breast = details: 10 µM unless noted
MDA-MB-435 melanoma = details: 10 µM unless noted
SW-620 colon = details: 10 µM unless noted
MCF7 breast = details: 10 µM unless noted
HCT-116 colon = details: 10 µM unless noted
HCC-2998 colon = details: 10 µM unless noted
KM12 colon = details: 10 µM unless noted

Measured: growth

O=C(Nc1ccc(Cl)c(Cl)c1)NC(CO)(CO)CO
inactive: SR leukemia 101% | RPMI-8226 leukemia 96.7% | OVCAR-8 ovarian 96.8% | OVCAR-5 ovarian 94.7% | OVCAR-4 ovarian 110% | SK-OV-3 ovarian 95.5% | IGROV1 ovarian 100% | OVCAR-3 ovarian 104% | HS 578T breast 96% | NCI/ADR-RES ovarian 100% | T-47D breast 96% | BT-549 breast 93.8% | MDA-MB-435 melanoma 95.8% | SW-620 colon 101% | MCF7 breast 97.4% | HCT-116 colon 101% | HCC-2998 colon 102% | KM12 colon 97.7%

CCCCC(=O)N/N=C/c1cc(I)cc(I)c1O
inactive: SR leukemia 16.8% | RPMI-8226 leukemia 53% | OVCAR-8 ovarian 36.6% | OVCAR-5 ovarian 59.6% | OVCAR-4 ovarian 34.1% | SK-OV-3 ovarian 58.6% | IGROV1 ovarian 35.8% | OVCAR-3 ovarian 18.7% | HS 578T breast 76.6% | NCI/ADR-RES ovarian 23.9% | T-47D breast 52.1% | BT-549 breast 55.2% | MDA-MB-435 melanoma 56.7% | SW-620 colon 54.6% | MCF7 breast 41.5% | HCT-116 colon 15.1% | HCC-2998 colon 66.5% | KM12 colon 53.2%

Cc1nc2nc(C(F)(F)F)[nH]c2nc1C
inactive: SR leukemia 111% | RPMI-8226 leukemia 92.1% | OVCAR-8 ovarian 105% | OVCAR-5 ovarian 115% | OVCAR-4 ovarian 97.7% | SK-OV-3 ovarian 98.5% | IGROV1 ovarian 117% | OVCAR-3 ovarian 116% | HS 578T breast 119% | NCI/ADR-RES ovarian 107% | T-47D breast 104% | BT-549 breast 100% | MDA-MB-435 melanoma 112% | SW-620 colon 114% | MCF7 breast 95.2% | HCT-116 colon 101% | KM12 colon 105%

COc1ccc(-c2cc(=O)oc3c4c(ccc23)OCN(Cc2ccc(F)cc2)C4)cc1
inactive: SR leukemia 54.7% | RPMI-8226 leukemia 30.1% | OVCAR-8 ovarian 56.7% | OVCAR-5 ovarian 80.2% | OVCAR-4 ovarian 35.2% | SK-OV-3 ovarian 74.3% | IGROV1 ovarian 64.5% | OVCAR-3 ovarian 52.4% | HS 578T breast 83.1% | NCI/ADR-RES ovarian 45.9% | T-47D breast 62.8% | BT-549 breast 66% | MDA-MB-435 melanoma 59.6% | SW-620 colon 66.2% | MCF7 breast 48.8% | HCT-116 colon 39.6% | KM12 colon 79.4%

Cc1nc2cc(Nc3nc(NCCO)nc(Nc4ccc(F)cc4)n3)ccc2n1Cc1ccccc1
inactive: SR leukemia 14.9% | RPMI-8226 leukemia 14.2% | OVCAR-8 ovarian 80% | OVCAR-5 ovarian 114% | OVCAR-4 ovarian 95.3% | SK-OV-3 ovarian 105% | IGROV1 ovarian 88.9% | OVCAR-3 ovarian 90.2% | HS 578T breast 107% | NCI/ADR-RES ovarian 97.7% | T-47D breast 65.3% | BT-549 breast 101% | MDA-MB-435 melanoma 91.6% | SW-620 colon 109% | MCF7 breast 91.3% | HCT-116 colon 76.5% | HCC-2998 colon 106% | KM12 colon 80.3%

CN1CCN(C(=O)OCCOCCOC(=O)N2CCN(C)CC2)CC1
inactive: SR leukemia 95% | RPMI-8226 leukemia 81% | OVCAR-8 ovarian 102% | OVCAR-5 ovarian 104% | OVCAR-4 ovarian 106% | SK-OV-3 ovarian 117% | IGROV1 ovarian 132% | OVCAR-3 ovarian 117% | HS 578T breast 111% | NCI/ADR-RES ovarian 96.3% | T-47D breast 109% | BT-549 breast 98.7% | MDA-MB-435 melanoma 98.9% | SW-620 colon 117% | MCF7 breast 102% | HCT-116 colon 94.8% | HCC-2998 colon 98.4% | KM12 colon 104%

Cc1nc2cc(Nc3nc(Nc4ccc(F)cc4)nc(N4CCCC4)n3)ccc2n1Cc1ccccc1
active: SR leukemia -27.9% | RPMI-8226 leukemia -47.4% | OVCAR-8 ovarian -35.2% | OVCAR-5 ovarian -54.8% | OVCAR-4 ovarian 4.79% | SK-OV-3 ovarian -2.81% | IGROV1 ovarian -6.78% | OVCAR-3 ovarian -84% | NCI/ADR-RES ovarian -28% | T-47D breast -31.3% | BT-549 breast -14% | MDA-MB-435 melanoma -74.2% | SW-620 colon -53.8% | MCF7 breast 3.05% | HCT-116 colon -79.3% | HCC-2998 colon -59.2% | KM12 colon -73.4%
inactive: HS 578T breast 30.6%

O=C1c2ccccc2C(=O)c2c(Nc3ccc(CCO)cc3)ccc(O)c21
active: SR leukemia -5.4% | HS 578T breast -21.7%
inactive: RPMI-8226 leukemia 46.5% | OVCAR-8 ovarian 74.1% | OVCAR-5 ovarian 105% | OVCAR-4 ovarian 72.5% | SK-OV-3 ovarian 73.5% | IGROV1 ovarian 45.4% | OVCAR-3 ovarian 122% | NCI/ADR-RES ovarian 82% | T-47D breast 33.2% | BT-549 breast 53.3% | MDA-MB-435 melanoma 88.4% | SW-620 colon 65.8% | MCF7 breast 33.7% | HCT-116 colon 68.6% | HCC-2998 colon 66.8% | KM12 colon 76.2%

CN1CCC(OC2c3ccccc3CCc3ccccc32)CC1
inactive: SR leukemia 96.5% | RPMI-8226 leukemia 88% | OVCAR-8 ovarian 97.6% | OVCAR-5 ovarian 95.3% | OVCAR-4 ovarian 94.4% | SK-OV-3 ovarian 96% | IGROV1 ovarian 109% | OVCAR-3 ovarian 106% | HS 578T breast 87.4% | NCI/ADR-RES ovarian 96.5% | T-47D breast 94.9% | BT-549 breast 90.7% | MDA-MB-435 melanoma 95.5% | SW-620 colon 95.1% | MCF7 breast 90.5% | HCT-116 colon 98.4% | KM12 colon 102%

COC(=O)C1C2CC3c4[nH]c5cc(OC)ccc5c4CCN3CC2CC(OC2CCCCO2)C1OC (stereo not given)
inactive: SR leukemia 88.5% | RPMI-8226 leukemia 87.5% | OVCAR-8 ovarian 96.2% | OVCAR-5 ovarian 105% | OVCAR-4 ovarian 93.6% | SK-OV-3 ovarian 101% | IGROV1 ovarian 114% | OVCAR-3 ovarian 107% | HS 578T breast 96.2% | NCI/ADR-RES ovarian 95.4% | T-47D breast 108% | BT-549 breast 97.2% | MDA-MB-435 melanoma 101% | SW-620 colon 100% | MCF7 breast 95.8% | HCT-116 colon 103% | KM12 colon 105%

N#CC1=C(N)Oc2cc(N)ccc2C1c1ccc(F)cc1 (stereo not given)
inactive: SR leukemia 20.5% | RPMI-8226 leukemia 81.6% | OVCAR-8 ovarian 98.6% | OVCAR-5 ovarian 97.2% | OVCAR-4 ovarian 94.1% | SK-OV-3 ovarian 85.2% | IGROV1 ovarian 69.4% | OVCAR-3 ovarian 96.8% | HS 578T breast 81.4% | NCI/ADR-RES ovarian 44.9% | T-47D breast 96.6% | BT-549 breast 69.2% | SW-620 colon 46.8% | MCF7 breast 64.1% | HCT-116 colon 78.4% | KM12 colon 49.7%
active: MDA-MB-435 melanoma -21.9%

Fc1ccccc1Nc1ccc2nnc(-c3ccncc3)n2n1
inactive: SR leukemia 89.4% | RPMI-8226 leukemia 95.4% | OVCAR-8 ovarian 103% | OVCAR-5 ovarian 97.3% | OVCAR-4 ovarian 107% | SK-OV-3 ovarian 107% | IGROV1 ovarian 105% | OVCAR-3 ovarian 108% | HS 578T breast 105% | NCI/ADR-RES ovarian 99.2% | T-47D breast 85.3% | BT-549 breast 101% | MDA-MB-435 melanoma 106% | SW-620 colon 106% | MCF7 breast 94.7% | HCT-116 colon 99.5% | HCC-2998 colon 107% | KM12 colon 112%

Cc1c(C)n(CC(O)CNC2CCCCC2C)c2ccccc12 (stereo not given)
inactive: SK-OV-3 ovarian 52.9% | HS 578T breast 28.3%
active: SR leukemia 1.95% | RPMI-8226 leukemia -10.6% | OVCAR-8 ovarian 4.94% | OVCAR-5 ovarian -58.8% | OVCAR-4 ovarian -26.2% | IGROV1 ovarian -73.1% | OVCAR-3 ovarian -89.8% | NCI/ADR-RES ovarian 3.85% | T-47D breast -10.5% | BT-549 breast -94.3% | MDA-MB-435 melanoma -67.9% | SW-620 colon -77% | MCF7 breast -23.4% | HCT-116 colon -81.9% | KM12 colon -77.9%

O=[N+]([O-])c1cc2c(cc1Br)C1C(C3C2C(Cl)(Cl)C(Cl)=C(Cl)C3(Cl)Cl)C(Cl)(Cl)C(Cl)=C(Cl)C1(Cl)Cl (stereo not given)
inactive: SR leukemia 80.2% | RPMI-8226 leukemia 88.1% | OVCAR-8 ovarian 97% | OVCAR-5 ovarian 102% | OVCAR-4 ovarian 102% | SK-OV-3 ovarian 101% | IGROV1 ovarian 102% | OVCAR-3 ovarian 95.6% | HS 578T breast 114% | NCI/ADR-RES ovarian 94% | T-47D breast 90.8% | BT-549 breast 93.1% | MDA-MB-435 melanoma 103% | SW-620 colon 115% | MCF7 breast 91.5% | HCT-116 colon 89.7% | HCC-2998 colon 93.4% | KM12 colon 106%

O=C1c2ccccc2-c2nnc(-c3ccc(Br)cc3)cc21
inactive: SR leukemia 11.6% | RPMI-8226 leukemia 27.4% | OVCAR-8 ovarian 77.7% | OVCAR-5 ovarian 110% | OVCAR-4 ovarian 10.1% | SK-OV-3 ovarian 91.6% | IGROV1 ovarian 40.4% | HS 578T breast 48.2% | T-47D breast 52.7% | BT-549 breast 71.5% | SW-620 colon 73.3% | MCF7 breast 14.8% | KM12 colon 64%
active: OVCAR-3 ovarian -23% | NCI/ADR-RES ovarian 9.3% | MDA-MB-435 melanoma -69.1% | HCT-116 colon 1.98%

O=S(=O)(/N=C1C=C/C(=N\S(=O)(=O)c2ccccc2)c2ccccc2\1)c1ccccc1
inactive: SR leukemia 107% | RPMI-8226 leukemia 77.9% | OVCAR-8 ovarian 94.9% | OVCAR-5 ovarian 114% | OVCAR-4 ovarian 91.9% | SK-OV-3 ovarian 104% | IGROV1 ovarian 112% | OVCAR-3 ovarian 101% | HS 578T breast 112% | NCI/ADR-RES ovarian 102% | T-47D breast 93.1% | BT-549 breast 104% | SW-620 colon 112% | MCF7 breast 84.1% | HCT-116 colon 94.5% | KM12 colon 101%
active: MDA-MB-435 melanoma 0.648%
